Hit rate of the full screen: of about 320,000 compounds, about 2,200 (0.69%) were called active. The full list was thinned out, with actives kept by preference. Values without a mark were called inactive. Cut-off read from the data, not from the text of the source: active = inhibition above about 43%; inactive = the rest.

Prolyl endopeptidase-like (Homo sapiens), sequence (Q4J6C6 whole entry, looked up): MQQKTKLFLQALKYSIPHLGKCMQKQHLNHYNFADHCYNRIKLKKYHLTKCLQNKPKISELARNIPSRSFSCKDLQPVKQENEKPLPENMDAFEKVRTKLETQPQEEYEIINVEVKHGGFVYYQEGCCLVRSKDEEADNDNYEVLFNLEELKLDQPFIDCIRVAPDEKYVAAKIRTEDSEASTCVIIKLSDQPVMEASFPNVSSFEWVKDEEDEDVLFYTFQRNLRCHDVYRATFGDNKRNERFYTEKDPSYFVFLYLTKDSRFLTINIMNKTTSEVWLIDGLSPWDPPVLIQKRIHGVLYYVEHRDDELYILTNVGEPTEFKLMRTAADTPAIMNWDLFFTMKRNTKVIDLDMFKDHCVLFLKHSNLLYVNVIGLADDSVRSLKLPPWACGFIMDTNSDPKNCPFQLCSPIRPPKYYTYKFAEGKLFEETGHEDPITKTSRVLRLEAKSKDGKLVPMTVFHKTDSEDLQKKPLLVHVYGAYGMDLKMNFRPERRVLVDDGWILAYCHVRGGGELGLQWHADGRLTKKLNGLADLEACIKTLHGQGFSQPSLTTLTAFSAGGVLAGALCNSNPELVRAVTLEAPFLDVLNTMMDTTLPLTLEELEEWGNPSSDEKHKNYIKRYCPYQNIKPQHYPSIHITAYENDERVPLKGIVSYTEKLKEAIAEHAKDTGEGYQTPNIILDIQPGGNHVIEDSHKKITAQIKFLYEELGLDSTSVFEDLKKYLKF

This experiment has as its target Prolyl endopeptidase-like (Homo sapiens) (UniProt Q4J6C6). The experiment can be described thus: human PREPL activity-probe blockers – biochemical, fluorescence polarization, primary screen (AID 2751).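 Note: 0% = enzyme with DMSO and 100% = wells lacking enzyme.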 To be noted: recombinant PREPL, fluorescence polarization activity-based probe; at 5.96 µM; hits give high values. For orientation: Fluorescence polarisation rises when a labelled molecule tumbles more slowly, as on binding a larger partner.
By inhibition is commonly meant the relative decrease from the control value, in per cent. As for `O=C(CN1CCN(c2ccc(F)cc2)CC1)Nc1ccccc1`, the inhibition was 9.77%.

As for `Cc1ccc(Cl)c(OCC(=O)N(C)CC(=O)Nc2ccc(N3CCOCC3)cc2)c1`, the inhibition was -6.09%.

Turning to `S=C(NCCC1=CCCCC1)Nc1ccccc1`, the inhibition is 9.47%.

With `CC(C)(C)C(=O)N1CCC[C@@]1(CO)C(=O)O`, the inhibition is 6.21%.

`CCN(CC)CC(=O)Nc1sc2c(c1C(=O)c1ccccc1C)CCC2`: the inhibition is 5.23%.

With `CCOC(=O)N1CCN(S(=O)(=O)c2ccc(-n3cnnn3)cc2)CC1`, the inhibition was -0.87%.

With `O=C(NCC(=O)N1CCN(c2ccccc2F)CC1)c1cccs1`, the inhibition was 3.72%.

As to `CC1CCN(C(=O)c2ccc3c(c2)NC(=O)CN3)CC1`, the inhibition is 57.5% (active).

As for `O=C(NCc1ccccc1Cl)C1CCC(CNc2c(N3CCCCC3)c(=O)c2=O)CC1` (stereo not drawn), the inhibition was 0.19%.

As to `O=S(=O)(NCC1CC1)c1ccc(F)c(Cl)c1`, the inhibition is -5.91%.

Take `COc1ccccc1C(=O)NCc1nnc(SC(C)C(=O)Nc2nccs2)n1C` (stereo not drawn): the inhibition was -8.82%.

Turning to `Cc1cc(=O)n(C)c(=O)n1CCCNc1ccccc1`, the inhibition is 2.85%.

For the molecule `COc1cc2c(cc1O)[C@H](Cc1ccc(Oc3cc(C[C@@H]4NCCc5cc(OC)c(O)cc54)ccc3O)cc1)NCC2`, the inhibition was 46.2% (active).

With `CCNc1c(NS(=O)(=O)c2ccc(C3CCCCC3)cc2)c(=O)oc2ccccc12`, the inhibition was 10.3%.

Regarding `O=C(OCC(=O)N1CCN(c2ccccc2)CC1)c1ccc([N+](=O)[O-])s1`, the inhibition is 54.8% (active).

As for `CCOC(=O)c1ccc(N/C(=N/S(=O)(=O)c2ccccc2)c2ccccc2)cc1`, the inhibition is -3.53%.

With `COP1(=O)C[C@@H](O)[C@@H](O)[C@@H](COCc2ccccc2)O1` (stereo partly drawn), the inhibition is -5.04%.

Regarding `O=C1N[C@@H](c2ccccc2)COC(=O)[C@H](Cc2ccc(F)cc2)C/C=C\C[C@@H]1CC(=O)N(CCO)Cc1ccccc1`, the inhibition is 36%.

Take `CC(=O)Nc1ccc(S(=O)(=O)Nc2ccc(N3CCOCC3)c(F)c2)cc1`: the inhibition was 13.1%.

Turning to `COc1cccc(NC(=O)c2nn(C34CC5CC(CC(C5)C3)C4)cc2[N+](=O)[O-])c1`, the inhibition is 1.65%.

Take `CCN(CC)CCn1c2c(c(SCC(=O)Nc3ccc(C(C)C)cc3)nc1=O)CCC2`: the inhibition is 23.1%.

For the molecule `Cc1cccc2nc(CNc3ccc(F)cc3)cn12`, the inhibition is -2.47%.

Turning to `CC(C)C[C@H](CO)Nc1nc(N(C)c2cccc(Cl)c2)c2ncn(C(C)C)c2n1`, the inhibition is 12.1%.

`O=C(C1Cc2ccccc2CN1C(=O)c1ccco1)N1CCN(c2ccccc2)CC1` (stereo not drawn): the inhibition is 12.9%.

In the case of `O=C(Nc1ccc(F)cc1)N1CCN(c2ccc(F)cc2)CC1`, the inhibition is 15.1%.

In the case of `COc1ccc(CSc2nnnn2-c2ccc(O)cc2)cc1F`, the inhibition is -18.7%.

In the case of `Cc1ccccc1OCC(=O)Nc1ccc(N2CCN(C(=O)C(C)C)CC2)c(Cl)c1`, the inhibition is 49.4% (active).

Regarding `CN1CCN(c2ccc(NC(=O)COc3ccc(Cl)cc3Cl)cc2)CC1`, the inhibition is 54.8% (active).

For `O=C1N[C@H](Cc2c[nH]c3ccccc23)COC(=O)[C@H](Cc2ccc(F)cc2)C/C=C\C[C@H]1CC(=O)N(CCO)Cc1ccccc1`, the inhibition was 45.9% (active).

As for `COC(=O)[C@]1(Cc2ccccc2)N[C@H](CN(C)S(=O)(=O)c2ccc(OC(F)(F)F)cc2)[C@@H]2C(=O)N(Cc3ccccc3)C(=O)[C@@H]21`, the inhibition was 8.99%.

On to `CCC(CO)Oc1cc(NC(=O)c2cccc3ccccc23)c2ncn(C(C)C)c2c1` (stereo not drawn), for which the inhibition was 18.7%.

As for `Cn1cnc(S(=O)(=O)Nc2ccc3c(c2)OCCO3)c1`, the inhibition was -9.35%.

On to `CC1(C)CC[C@@]2(C(=O)O)C(C1)C1=CCC3[C@@]4(C)CC[C@H](O)C(C)(C)C4CC[C@@]3(C)[C@]1(C)C[C@H]2O` (stereo partly drawn), for which the inhibition was 21.2%.

On to `O=C(CCCCCN1C(=O)c2cccc3cccc(c23)C1=O)NCc1ccco1`, for which the inhibition was 5.95%.

Turning to `COc1ccc(CNc2ncnc3ccccc23)cc1`, the inhibition was -16.5%.

Take `CCN1C(=O)/C(=C\N2CCN(c3ccccc3)CC2)SC1=S`: the inhibition was 49.4% (active).

Take `CC1CCN(C(=O)c2ccc3c(=O)n4c(nc3c2)CCCCC4)CC1`: the inhibition was 10.4%.

For `COc1ccc(OC)c(CN2CCN(C(=O)CNC(=O)c3cc(C)cc(C)c3)CC2)c1`, the inhibition is 5.26%.

As to `O=C(OCC(=O)N1CCc2ccccc21)c1ccc([N+](=O)[O-])cc1`, the inhibition was 18%.

In the case of `CC(NC(=O)COC(=O)Cn1cc(C(F)(F)F)ccc1=O)c1ccccc1` (stereo not drawn), the inhibition was 4.36%.

Consider `CC(Oc1ccc(F)cc1)C(=O)Nc1ccccc1C(=O)NC1CC1` (stereo not drawn), for which the inhibition is -10.5%.

In the case of `Cc1ccc(Cn2c(SCC(=O)N/N=C/c3ccccc3OCC(=O)O)nc3ccccc32)cc1`, the inhibition is -29%.

Regarding `CCC(=O)Nc1cc(C(F)(F)F)ccc1N1CCCC1`, the inhibition was 8.09%.

As for `NC(=O)c1cc2ccccc2o/c1=N/NC(=O)c1cccc(F)c1`, the inhibition was 11.6%.

On to `O=C(c1cccc(F)c1)N1CCN(c2ccc([N+](=O)[O-])c(N3CCCCC3)c2)CC1`, for which the inhibition was 16.6%.

Turning to `CCN(CC(=O)Nc1c(F)cccc1F)C(=O)c1cnc(C)cn1`, the inhibition was 3.72%.

Consider `CCN(CC)c1ccc2cc(C(N)=O)/c(=N\NC(=O)c3ccncc3)oc2c1`, for which the inhibition was 48.4% (active).

Take `c1ccc2c(NCC3CCCO3)nc(-c3ccncc3)nc2c1` (stereo not drawn): the inhibition was 5.66%.

`CCN1/C(=C\c2ccc3ccccc3[n+]2CC)Sc2cc(C)ccc21`: the inhibition is 52.8% (active).

As to `COc1c(O)ccc2c1CN1CCc3cc4c(cc3C1C2)OCO4` (stereo not drawn), the inhibition is 16.4%.

For `CCN1CC(CN(C)Cc2nc(-c3ccc(Cl)cc3)no2)CC1=O` (stereo not drawn), the inhibition is 18.3%.

Turning to `CCc1ccc(/C=C2\SC(N3CCOCC3)=NC2=O)cc1`, the inhibition was 19.1%.

Regarding `CC(OC(=O)c1ccc(S(=O)(=O)N2CCOCC2)cc1)c1ccccc1` (stereo not drawn), the inhibition is -0.7%.

With `CC1CCN(C2=NC(=O)/C(=C/c3ccc(O)cc3)S2)CC1`, the inhibition is 12.1%.

For the molecule `C=C(C)CNC(=S)N/N=C/c1ccccc1OCC(=O)O`, the inhibition was -3.72%.

Regarding `CCCc1cc(=O)[nH]c2nnc(SCC(=O)Nc3nnc(SCC)s3)n12`, the inhibition was 0.4%.

With `CN(CC(=O)Nc1ccc(Cl)c(C(F)(F)F)c1)C(=O)CCC(=O)c1ccccc1`, the inhibition was 1.31%.

As to `Nc1ccc(C(=O)Nc2ccccc2N)cc1`, the inhibition is -1.77%.

With `Oc1ccccc1-c1cc(-c2ccc(Cl)cc2)n[nH]1`, the inhibition was -35.8%.

Regarding `O=C1CSc2ccc(C(=O)NCc3ccccn3)cc2N1`, the inhibition was 4.19%.

`CC(=O)c1cc(NC(=O)c2ccccc2)c(=O)oc1/C=C/N(C)C`: the inhibition was 0.73%.

Regarding `CCCn1c(SCC(=O)Nc2ccc(C)c(S(=O)(=O)N3CCOCC3)c2)n[nH]c1=O`, the inhibition was 3.91%.

As for `Cc1ccsc1/C=C1\SC(N2CCOCC2)=NC1=O`, the inhibition was 5.64%.

As for `O=C(N/N=C/c1cccnc1)c1cc2ccccc2cc1O`, the inhibition is 63.4% (active).

For the molecule `CCc1ccc(S(=O)(=O)Nc2ccc(C)c(NS(C)(=O)=O)c2)cc1`, the inhibition was -2.02%.

Regarding `COc1ccc2cc1Oc1ccc(cc1)C[C@H]1c3cc(c(OC)cc3CCN1C)Oc1c(O)c(OC)cc3c1[C@H](C2)N(C)CC3`, the inhibition was 59% (active).

In the case of `COc1ccc2c(c1)CCNC2Cc1ccc(OC)c(O)c1` (stereo not drawn), the inhibition is 11.1%.

`Nc1c(C(=O)c2cccs2)sc2nsc(SCCN3CCCCC3)c12`: the inhibition was 48.1% (active).

With `O=C(Nc1ccc([N+](=O)[O-])cc1)C1CC12CCC2` (stereo not drawn), the inhibition is 1.87%.

As to `COC(CNC(=O)Cn1ncc2ccsc2c1=O)OC`, the inhibition was 6.98%.

`CS(=O)(=O)N(CC(=O)N1CCOCC1)c1cccc(Cl)c1Cl`: the inhibition is 1.45%.

Consider `COc1cccc(NC(=O)CN2CCN(CC(=O)Nc3ccccc3Cl)CC2)c1`, for which the inhibition was -3.67%.

On to `O=C(Nc1ccc2c(c1)OCCO2)C1CCCC1`, for which the inhibition was 0.16%.

Turning to `CC(C)CN(C(=O)CN1CCN(S(=O)(=O)c2ccccc2)CC1)c1c(N)n(CC(C)C)c(=O)[nH]c1=O`, the inhibition is 9.18%.

In the case of `COc1ccccc1OCC(=O)Nc1c2c(nn1-c1ccc(F)cc1)CS(=O)(=O)C2`, the inhibition is -4.94%.

For `O=C(NC1CCCC1)C(=O)c1c[nH]c2ccccc12`, the inhibition is 9.2%.

Consider `CCc1nc(NCCO)c(C#N)c2c1CCCC2`, for which the inhibition was 7.84%.

Consider `CC(C)c1ccc(S(=O)(=O)N2CCN(C(C)C(=O)NC3CCCC3)CC2)cc1` (stereo not drawn), for which the inhibition is 5.61%.

Take `Cc1ccc(C2CC(c3cccc(C)c3)n3nc(N)nc3N2)cc1` (stereo not drawn): the inhibition was 54.5% (active).

Regarding `CC(C)n1cnc2c(NCc3ccccc3)cc(OCC3CCN(C)CC3)cc21`, the inhibition is 83.8% (active).

Turning to `CC(CC(=O)N1CCN(c2ccccc2)CC1)c1ccccc1` (stereo not drawn), the inhibition was -0.94%.

Take `CCC(CO)Oc1cc(NCc2ccccc2)c2ncn(C3CCCC3)c2c1` (stereo not drawn): the inhibition was 43.8% (active).

`O=C(COC(=O)c1ccc(Cl)nc1)NCc1ccc2c(c1)OCO2`: the inhibition is 8.45%.

With `NC(=O)CSc1c[nH]c2ccccc12`, the inhibition was 7.6%.

For the molecule `CCCC[C@@H]1CN=C(N)N1CCc1cccc(F)c1`, the inhibition is -6.23%.

Regarding `Cc1cc(-c2nnc(SCC(=O)Nc3ccc(F)cc3)n2N)n[nH]1`, the inhibition was -0.73%.

Consider `CN(CCc1ccccn1)C1CCCN(S(=O)(=O)c2ccccc2Cl)C1` (stereo not drawn), for which the inhibition was -0.19%.

With `CC[C@@H](C)[C@@H]1CN([C@@H](C)CN2CCC[C@H]2CN2C(N)=NC[C@H]2C(C)C)C(=N)N1CCc1ccc(Cl)c(Cl)c1`, the inhibition was 63.3% (active).

Values taken from PubChem BioAssay AID2751 (The Scripps Research Institute Molecular Screening Center, 2010).
